HCV inhibitor – HCV inhibition. Huh7.5.1 HCVcc-Cre infection, luciferase reporter, 44 h. 340,000 tested, 3.4% active. AID 651820. Potency, µM (titrated, usually from 41.8 µM), for inactives: top-dose activity change, negative = inhibition, most hits filed as inhibitors; active = well fitted inhibition curve with a large enough effect; inconclusive = small, poorly fitted or top-dose-only effect, or another doubt; inactive = no such curve, though single readings can be large or run the other way
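Infectious HCV cell culture screen: compound-treated cells (1,000/well, pre-plated 4 h) are infected with HCVcc-Cre at roughly 0.5 moi and grown 44 h. Infection is quantified by luciferase signal after 15 min substrate incubation at room temperature.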
VACV Venus inh – vaccinia inhibition (Venus reporter); Vaccinia virus Venus reporter expression, fluorescence; Potency, µM (titrated, usually from 36.5 µM), without a hit: at the highest dose activity change, negative = inhibition, most hits filed as inhibitors; 330,000 tested, 0.46% active; calls by dose curve; tested in A549 cells; note: nearly all actives have a fitted effect of over 30% in size
Vaccinia mCherry – inhibitors of vaccinia virus infection (mCherry reporter signal) | 310,000 tested, 0.63% active | Vaccinia virus mCherry reporter infection, fluorescence | AID 720579 | Potency, µM (highest dose often 36.5 µM), for the others: at the highest dose activity change, negative = inhibition, hits mostly inhibitors; calls by dose curve; tested in A549 cells; note: nearly all actives have a fitted effect of over 35% in size
Starred values were filed as active, the others as inactive; i = inactive; ? = inconclusive; / = no result given; ! = not confirmed by another sample; [ ] = dose if it differs, or a comment. Most compounds without a hit are left out; they make up all but 3.3% or so of the library. % is set by controls: 0 for no effect and ±100 for the full control effect; potency is the fitted concentration of half-maximal effect.

SMILES	HCV inhibitor	VACV Venus inh	Vaccinia mCherry
N#C/C(=N\Nc1ccc([N+](=O)[O-])cc1)C(N)=S	10µM*	-15%	-12%
NC(=S)N/N=C/c1ccc(-c2cccc([N+](=O)[O-])c2)o1	?	5µM*	4.5µM*
COc1cc(CNc2nc3ccccc3[nH]2)cc(OC)c1OC	15%	/	/
Cn1ccs/c1=N\C(=O)Nc1cccc(Cl)c1	15%	/	/
O=S(=O)(N1CCN(c2nc(-c3cccs3)nc3ccccc23)CC1)C(F)(F)F	/	-19%	-3%
CC(C)N=C(N)N=C(N)Nc1ccc(Cl)cc1	-13%	-16%	-6%
COc1ccc(-c2noc(C3CCCN(C(=O)c4ccccc4OC)C3)n2)cc1 (stereo not drawn)	?	-23%	i
CCCNC(=O)CCSc1nc(-c2ccc3c(c2)OCO3)cc(C(F)(F)F)n1	/	-6%	-13%
CC1=C(c2ccc(Cl)cc2)S(=O)(=O)N=C1N1CCN(c2cccc(C(F)(F)F)c2)CC1	/	-28%	-30%
CN(C(=O)Nc1ccc(Cl)cc1Cl)[C@H]1c2cc(Br)ccc2OC[C@H]1CO	13µM*	/	/
Cn1nccc1C(=O)N1CCCC(Nc2ccc(F)cc2)C1 (stereo not drawn)	13%	/	/
CC[C@]12c3[nH]c4ccc(OC)cc4c3CCN1C(=O)C(CC(=O)NCC13CC4CC(CC(C4)C1)C3)C[C@@H]2C(=O)N1CCN(C(=O)c2ccco2)CC1 (stereo partly drawn)	0%	0%	-7%
CCOc1ccc(Nc2nc3cc(S(=O)(=O)N(CC)CC)ccc3o2)cc1	10µM*	?	?
Cc1ccc(S(=O)(=O)Nc2ccc(O)c(Sc3ncn[nH]3)c2)cc1	13%	-7%	?
CCOc1cc(/C=C2/NC(=O)N(Cc3ccccc3F)C2=O)ccc1O	10µM*	-28%	/
CSc1ccc(CN2CCSCC2)cc1	23%	-10%	i
Cc1ccccc1CN1Cc2cccc3c2[C@H](C=CC3)CC1=O	/	-10%	i
COc1ccc(N2CCN(C(=O)C3CCCN(S(=O)(=O)c4ccc(F)cc4)C3)CC2)cc1 (stereo not drawn)	?	-22%	i
CCc1ccc(NCc2cc3ccc(OC)cc3n(CC(=O)Nc3c(C)cc(C)cc3C)c2=O)cc1	/	0%	-1%
O=[N+]([O-])c1ccc(COc2cccc(CN3CCOCC3)c2)cc1	?	-6%	-6%
CCC(=O)N1CCN(c2ccc(NC(=O)c3ccc([N+](=O)[O-])o3)cc2Cl)CC1	?	11µM*	13µM*
CC1CCc2[nH]c3ccc(C(=O)NCCCOC(C)C)cc3c2C1 (stereo not drawn)	10µM*	/	/
CCCCn1c(N)c(N(CCOC)C(=O)c2cnc(C)cn2)c(=O)[nH]c1=O	-6%	-9%	i
COc1ccccc1NS(=O)(=O)c1ccc(C)c(C(=O)NC2CCN(Cc3ccccc3)CC2)c1	2.2µM*	-19%	-25%
Cc1cccc(CS(=O)(=O)c2ncc(Cl)c(C(=O)Nc3nnc(C(C)C)s3)n2)c1	11µM*	-6%	-7%
SMILES	HCV inhibitor	VACV Venus inh	Vaccinia mCherry
CC1(C)NC(=O)N(CCCOc2ccc(Br)cc2Cl)C1=O	?	-19%	-9%
Nc1nc(Sc2ccc([N+](=O)[O-])c3nonc23)c2[nH]cnc2n1	2.8µM*	141%	?
COc1ccc(CNn2c(C)nc3ccccc3c2=O)cc1	-26%	-18%	?
Clc1ccc(/C(Cc2nc3ccccc3[nH]2)=N\Nc2ccccc2)cc1	11µM*	-7%	?
CC(C)(C)c1cc(C=C(C#N)C#N)cc(C(C)(C)C)c1O	?	?	1µM*!
O=C(N/N=C/c1sc(N2CCOCC2)nc1-c1ccccc1)c1ccc(O)cc1	?	8%	-8%
O=c1c2ccccc2c(-c2cccc(C(F)(F)F)c2)nn1-c1ccccc1	8%	-13%	-12%
N#Cc1c(/N=C/c2cccs2)sc2c1CCCCC2	10µM*	-25%	i
CC(=O)n1c2ccccc2c2c1c1ccccc1n2C	2.2µM*	0%	/
CCOC(=O)c1cccc(-[n+]2c(-c3ccccc3)cc(-c3ccccc3)cc2-c2ccccc2)c1	?	-27%	i
Cc1ccc2nc(NC(=O)CSc3[nH]c(=O)ncc3C)sc2c1	/	-9%	-4%
COc1cc(=O)n2c(c1C(=O)N(C)Cc1nonc1C)CCN(Cc1cccc3ccccc13)CC2	/	2%	-16%
CC1(C(=O)NS(=O)(=O)c2cccc(Cl)c2)CCN1C(=O)Cc1ccsc1 (stereo not drawn)	/	3%	32%
COc1c2ccccc2nc2ccccc12	-24%	4%	8%
CC(=O)N1CCSc2ccc(S(=O)(=O)NCCc3ccc(C)cc3)cc21	?	-15%	-20%
CCCCOc1ccc(-c2c(C#N)c(N)nc(SCC(N)=O)c2C#N)cc1	5µM*	?	/
CNC(=O)c1sc(N2N=C3/C(=C/c4ccccc4)CCCC3C2c2ccccc2)nc1C (stereo not drawn)	10µM*	/	/
Cc1c(C)n(Cc2ccccc2)c2ncnc(N)c12	10µM*	/	/
O=C(NCc1cccc(Cl)c1)c1cc(COc2ccc3ncccc3c2)on1	6.3µM*	-22%	?
O=C(NCCCn1cccn1)c1cc(COc2ccccc2)on1	/	2%	-1%
CC(=O)c1ccc(NC(=O)CN(C)S(=O)(=O)c2cc3c(cc2Cl)NC(=O)CO3)cc1	/	-12%	1%
COc1ccccc1Oc1ccc(N/C=C/C(=O)c2ccc(C)o2)cc1	22µM*	-23%	?
O=C(CCc1ccccc1)OCCN1CCOCC1	21%	-11%	/
Cn1ncnc2c(=O)n(C)c(=O)nc1-2	0.5µM*	/	/
O=C(O)CCSc1nc2ccccc2n1-c1ccccc1	7%	-6%	-10%
SMILES	HCV inhibitor	VACV Venus inh	Vaccinia mCherry
CCC(=O)N1CCc2cc(Br)cc(S(=O)(=O)N3CCC(C(=O)Nc4cccc(C)c4)CC3)c21	/	-21%	-20%
Cc1nn(CC(=O)NCc2cccs2)c(=O)c2nn(-c3ccccc3)c(C)c12	-17%	-5%	?
COc1ccc(Cl)cc1NC(=S)NCCC(c1ccccc1)c1ccccc1	?	-21%	-27%
COC(=O)c1cc2oc(C)cc2n1Cc1ccccc1Cl	/	-9%	-15%
O=C1NCCOC(=O)[C@H](Cc2ccc(F)cc2)C/C=C\C[C@H]1CC(=O)N(CCO)Cc1ccccc1	?	-26%	-28%
COc1ccc(CCNC(=O)CN(c2cc(C)cc(C)c2)S(=O)(=O)c2c(C)noc2C)cc1OC	-9%	/	/
O=C(NCc1cc(C(F)(F)F)ccc1Cl)c1cccc2c1C(=O)c1ccc(N3CCCCC3)cc1S2(=O)=O	23%	2%	-7%
O=C(CCl)Nc1cccc(S(=O)(=O)NC2=NCCCCC2)c1	6.3µM*	/	/
Nc1cccc2cc(-c3ccccc3)oc12	18%	/	/
CCCc1ccc(OCC(=O)Nc2sc(C(=O)OCC)c(C)c2C(=O)OCC)cc1	/	3%	-3%

Screening data from PubChem.
